Results filed as inconclusive are left out. The source made the active and inactive calls. The calls were made as follows, unless noted: active = hit-call score of the fitted dose curve at least 0.9, where 1 is the maximum; inactive = score below 0.9.
Legend:
[1] = molecular target: Oxysterols receptor LXR-alpha (Homo sapiens) (UniProt Q13133); assay: ATG_LXRa_TRANS: Attagene TRANS-FACTORIAL HepG2 Assay for human Liver X Receptor alpha (LXRa) (AID 2282980; active = hit-call score of the fitted dose curve at least 0.9, where 1 is the maximum); conditions: HepG2 Attagene TRANS reporter, LXRa transactivation
Chain of Oxysterols receptor LXR-alpha (Homo sapiens) (Q13133 whole entry, looked up, the tested form may be a part): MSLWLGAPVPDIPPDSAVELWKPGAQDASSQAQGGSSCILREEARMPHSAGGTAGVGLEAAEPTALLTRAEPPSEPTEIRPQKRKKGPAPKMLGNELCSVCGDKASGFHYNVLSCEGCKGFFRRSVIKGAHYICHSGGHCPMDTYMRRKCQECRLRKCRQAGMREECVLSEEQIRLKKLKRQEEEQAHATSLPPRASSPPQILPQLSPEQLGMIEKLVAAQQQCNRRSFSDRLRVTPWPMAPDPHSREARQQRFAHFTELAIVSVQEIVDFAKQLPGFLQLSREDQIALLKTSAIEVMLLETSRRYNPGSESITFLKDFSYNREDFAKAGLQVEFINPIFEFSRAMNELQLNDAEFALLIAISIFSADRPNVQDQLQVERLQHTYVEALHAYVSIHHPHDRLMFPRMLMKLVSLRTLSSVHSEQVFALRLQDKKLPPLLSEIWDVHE
Summary of the method: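 Chemical-induced reporter mRNA measured by RT-PCR with fluorescent labelling and capillary electrophoresis after 24 h dosing of transiently transfected HepG2 cells expressing exogenous NR-Gal4 chimeras; increases scored against DMSO baseline.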

[2] = molecular target: Oxysterols receptor LXR-beta (Homo sapiens) (UniProt P55055); assay: ATG_LXRb_TRANS: Attagene TRANS-FACTORIAL HepG2 Assay for human Liver X Receptor beta (LXRb) (AID 2282981; active = hit-call score of the fitted dose curve at least 0.9, where 1 is the maximum); conditions: HepG2 Attagene TRANS GAL4-LXRb reporter, mRNA
Chain of Oxysterols receptor LXR-beta (Homo sapiens) (P55055 whole entry, looked up, the tested form may be a part): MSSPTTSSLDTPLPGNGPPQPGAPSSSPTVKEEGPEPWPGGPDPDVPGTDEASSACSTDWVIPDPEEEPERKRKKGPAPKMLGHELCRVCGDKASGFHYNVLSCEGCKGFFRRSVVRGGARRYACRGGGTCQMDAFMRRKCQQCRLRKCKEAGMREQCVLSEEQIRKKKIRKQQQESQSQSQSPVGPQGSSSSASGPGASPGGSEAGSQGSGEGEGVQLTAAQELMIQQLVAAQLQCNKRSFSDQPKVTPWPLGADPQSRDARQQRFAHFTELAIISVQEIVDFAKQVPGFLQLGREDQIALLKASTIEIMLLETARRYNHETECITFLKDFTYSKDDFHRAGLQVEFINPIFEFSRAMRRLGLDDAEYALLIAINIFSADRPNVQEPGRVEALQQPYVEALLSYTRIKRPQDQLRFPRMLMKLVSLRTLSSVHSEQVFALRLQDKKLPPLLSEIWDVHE
Summary of the method: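 Readout: fluorescent reporter mRNA fragments resolved by capillary electrophoresis after RT-PCR. System: transiently transfected human HepG2, exogenous LXRb-Gal4 chimera driving GAL4-UAS reporter, 24 h dosing. Activity fitted upward against DMSO baseline.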

[3] = molecular target: Hepatocyte nuclear factor 4-alpha (Homo sapiens) (UniProt P41235); assay: ATG_HNF4a_TRANS: Attagene TRANS-FACTORIAL HepG2 Assay for human Hepatocyte Nuclear Factor 4 alpha (HNF4a) (AID 2282982; active = hit-call score of the fitted dose curve at least 0.9, where 1 is the maximum); conditions: HepG2 HNF4a transactivation reporter, mRNA readout
Chain of Hepatocyte nuclear factor 4-alpha (Homo sapiens) (P41235 whole entry, looked up): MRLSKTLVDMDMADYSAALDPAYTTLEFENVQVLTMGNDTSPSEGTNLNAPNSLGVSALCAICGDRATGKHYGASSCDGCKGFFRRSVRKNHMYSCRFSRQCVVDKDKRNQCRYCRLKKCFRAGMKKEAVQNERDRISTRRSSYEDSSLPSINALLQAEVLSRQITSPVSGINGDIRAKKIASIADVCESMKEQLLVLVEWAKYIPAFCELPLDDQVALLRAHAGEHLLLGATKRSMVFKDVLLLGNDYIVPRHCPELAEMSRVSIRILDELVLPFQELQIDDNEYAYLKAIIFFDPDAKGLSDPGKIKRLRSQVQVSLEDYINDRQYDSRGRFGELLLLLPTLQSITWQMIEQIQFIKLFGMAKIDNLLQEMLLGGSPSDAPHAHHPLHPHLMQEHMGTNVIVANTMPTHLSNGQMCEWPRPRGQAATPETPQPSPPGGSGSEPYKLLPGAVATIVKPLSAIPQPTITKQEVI
Summary of the method: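 Transient MRTU transfection of HepG2, 24 h dosing. Readout: reporter mRNA via RT-PCR + capillary electrophoresis, fluorescence; activity fit upward relative to DMSO control.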

[4] = ATG_M_06_TRANS: Attagene TRANS-FACTORIAL HepG2 Assay for M06 Transcription Factor (Internal Marker) (AID 2282983; active = hit-call score of the fitted dose curve at least 0.9, where 1 is the maximum;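 also: reporter transcript level by RT-PCR then capillary electrophoresis fluorescence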); conditions: HepG2 Attagene TRANS M06 internal marker reporter
Summary of the method: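 Background-control reporter readout: after 24 h chemical exposure of transiently transfected HepG2 (GAL4-UAS reporter units), mRNA quantified by RT-PCR with fluorescent labeling and capillary electrophoresis. Gain-of-signal fitting against DMSO baseline.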

[5] = ATG_M_32_TRANS: Attagene TRANS-FACTORIAL HepG2 Assay for M32 Transcription Factor (Internal Marker) (AID 2282984; active = hit-call score of the fitted dose curve at least 0.9, where 1 is the maximum;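 also: transcript level of a background control reporter unit measured by RT-PCR and capillary electrophoresis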); conditions: HepG2 Attagene TRANS M32 internal marker reporter
Summary of the method: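 Read-out: fluorescent reporter cDNA fragments resolved by capillary electrophoresis after RT-PCR of total RNA. Transfected HepG2 cells were exposed to chemical for 24 h. Activity scored in the positive direction relative to DMSO.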

[6] = molecular target: Nuclear receptor subfamily 4 group A member 2 (Homo sapiens) (UniProt P43354); assay: ATG_NURR1_TRANS: Attagene TRANS-FACTORIAL HepG2 Assay for human Nuclear Receptor Related Protein 1 (NURR1) (AID 2282985; active = hit-call score of the fitted dose curve at least 0.9, where 1 is the maximum); conditions: HepG2 Attagene TRANS reporter, mRNA readout
Chain of Nuclear receptor subfamily 4 group A member 2 (Homo sapiens) (P43354 whole entry, looked up, the tested form may be a part): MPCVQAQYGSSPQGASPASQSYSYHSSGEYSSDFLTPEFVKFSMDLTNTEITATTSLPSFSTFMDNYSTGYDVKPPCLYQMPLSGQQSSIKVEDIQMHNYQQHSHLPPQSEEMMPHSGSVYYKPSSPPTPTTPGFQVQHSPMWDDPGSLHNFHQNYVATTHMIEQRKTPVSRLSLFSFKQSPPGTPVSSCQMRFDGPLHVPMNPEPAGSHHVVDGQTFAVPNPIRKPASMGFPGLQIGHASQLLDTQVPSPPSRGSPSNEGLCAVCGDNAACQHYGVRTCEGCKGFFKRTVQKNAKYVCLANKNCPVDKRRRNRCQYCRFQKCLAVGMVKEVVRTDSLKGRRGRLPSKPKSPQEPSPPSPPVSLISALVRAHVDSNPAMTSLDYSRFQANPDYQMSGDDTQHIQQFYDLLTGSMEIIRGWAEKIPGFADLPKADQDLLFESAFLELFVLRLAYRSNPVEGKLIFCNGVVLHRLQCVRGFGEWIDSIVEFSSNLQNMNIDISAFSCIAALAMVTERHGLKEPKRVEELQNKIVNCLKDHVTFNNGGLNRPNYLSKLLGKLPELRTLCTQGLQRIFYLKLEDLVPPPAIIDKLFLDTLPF
Summary of the method: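 Read-out: reporter mRNA induction by RT-PCR plus capillary electrophoresis with fluorescence detection, after 24 h dosing of transfected HepG2 cells. Exogenous NR-Gal4 chimera activity drives GAL4-UAS reporter; activity fitted upward versus DMSO.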

[7] = molecular target: Transcriptional activator Myb (Homo sapiens) (UniProt P10242); assay: ATG_Myb_CIS: Attagene CIS-FACTORIAL HepG2 Assay for human Myeloblastosis (Myb) Proto-Oncogene Transcription Factor (AID 2282986); conditions: HepG2 Attagene CIS-FACTORIAL Myb reporter transcription; actives raise or lower the signal
Chain of Transcriptional activator Myb (Homo sapiens) (P10242 whole entry, looked up): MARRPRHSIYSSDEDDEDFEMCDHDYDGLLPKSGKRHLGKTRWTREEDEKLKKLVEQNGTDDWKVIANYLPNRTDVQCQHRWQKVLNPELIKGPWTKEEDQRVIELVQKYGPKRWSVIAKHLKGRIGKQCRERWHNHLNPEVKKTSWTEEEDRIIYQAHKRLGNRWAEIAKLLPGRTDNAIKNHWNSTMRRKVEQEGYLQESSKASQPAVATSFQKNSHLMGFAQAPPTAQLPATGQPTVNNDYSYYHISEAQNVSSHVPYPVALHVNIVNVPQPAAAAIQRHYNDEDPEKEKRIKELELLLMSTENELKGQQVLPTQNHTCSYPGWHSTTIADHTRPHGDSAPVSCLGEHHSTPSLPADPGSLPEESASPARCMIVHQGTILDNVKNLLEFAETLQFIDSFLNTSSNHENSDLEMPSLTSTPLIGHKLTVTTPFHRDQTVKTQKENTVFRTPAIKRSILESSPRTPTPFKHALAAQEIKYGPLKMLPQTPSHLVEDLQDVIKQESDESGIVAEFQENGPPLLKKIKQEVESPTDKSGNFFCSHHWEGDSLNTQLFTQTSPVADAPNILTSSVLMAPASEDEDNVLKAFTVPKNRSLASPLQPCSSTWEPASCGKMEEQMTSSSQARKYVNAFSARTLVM
Summary of the method: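 Transiently transfected HepG2 cells carrying a multiplexed cis-promoter reporter set report endogenous Myb activity after 24 h compound exposure. Reporter mRNA is read by RT-PCR with capillary electrophoresis of fluorescent products, fitted bidirectionally against DMSO.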

[8] = molecular target: Myc proto-oncogene protein (Homo sapiens) (UniProt P01106); assay: ATG_Myc_CIS: Attagene CIS-FACTORIAL HepG2 Assay for human Myelocytomatosis (Myc) Proto-Oncogene Transcription Factor (AID 2282990); conditions: HepG2, Attagene cis-reporter transcription factor activity; actives raise or lower the signal
Chain of Myc proto-oncogene protein (Homo sapiens) (P01106 whole entry, looked up): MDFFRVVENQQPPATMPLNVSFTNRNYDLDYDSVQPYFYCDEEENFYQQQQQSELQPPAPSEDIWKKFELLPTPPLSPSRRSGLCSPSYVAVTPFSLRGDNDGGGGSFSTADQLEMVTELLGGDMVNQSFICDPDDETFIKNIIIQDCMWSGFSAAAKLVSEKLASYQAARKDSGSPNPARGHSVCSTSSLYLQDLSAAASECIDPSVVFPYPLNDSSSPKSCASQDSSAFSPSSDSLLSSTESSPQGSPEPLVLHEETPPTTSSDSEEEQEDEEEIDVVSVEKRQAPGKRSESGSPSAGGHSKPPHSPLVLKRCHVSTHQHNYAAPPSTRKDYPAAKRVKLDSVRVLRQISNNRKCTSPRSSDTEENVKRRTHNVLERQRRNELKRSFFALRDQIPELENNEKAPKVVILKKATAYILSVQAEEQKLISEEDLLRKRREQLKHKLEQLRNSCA
Summary of the method: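 Transiently transfected HepG2 cells bearing cis-promoter reporter units for endogenous transcription factors; 24 h exposure. Reporter mRNA measured by RT-PCR, 6-FAM primer extension, HpaI cut and capillary electrophoresis; bidirectional fit relative to DMSO.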

[9] = ATG_NF_kB_CIS: Attagene CIS-FACTORIAL HepG2 Assay for human Nuclear Factor Kappa B (NF-kB) (AID 2282991); conditions: HepG2 Attagene cis-factorial NF-kB reporter mRNA; actives raise or lower the signal
Summary of the method: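 HepG2 cells transfected with cis-promoter-driven reporter units, so endogenous transcription factor activity is measured. Reporter mRNA quantified 24 h after dosing by RT-PCR and capillary electrophoresis, with bidirectional fitting against DMSO.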

[10] = ATG_NRF2_ARE_CIS: Attagene CIS-FACTORIAL HepG2 Assay for human Nuclear Factor Erythroid 2 Related Factor 2 (NFR2) response to Antioxidant Response Elements (ARE) (AID 2282992); conditions: HepG2 Attagene ARE/NRF2 reporter, transcription factor activity; actives raise or lower the signal;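 as to AC50: reporter mRNA level measured by RT-PCR and capillary electrophoresis fluorescence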
Summary of the method: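 Readout: reporter mRNA quantified by RT-PCR plus FAM-labelled primer extension, HpaI digestion and capillary electrophoresis, 24 h after dosing transfected HepG2 cells. Gain or loss of signal is fitted bidirectionally against DMSO baseline.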

[11] = ATG_Oct_MLP_CIS: Attagene CIS-FACTORIAL HepG2 Assay for human Octamer-Binding Transcription Factor (Oct) (AID 2282993); conditions: HepG2 Attagene cis-factorial Oct reporter, mRNA; actives raise or lower the signal
Summary of the method: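 Using HepG2 cells bearing transfected cis-reporter constructs, mRNA induction was read after 24 h by fluorescent RT-PCR and capillary electrophoresis, with DMSO defining baseline for gain- or loss-of-signal fits.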

[12] = molecular target: Cellular tumor antigen p53 (Homo sapiens) (UniProt P04637); assay: ATG_p53_CIS: Attagene CIS-FACTORIAL HepG2 Assay for human p53 Transcription Factor (AID 2282994); conditions: HepG2 p53 cis-element reporter, Attagene mRNA; actives raise or lower the signal
Chain of Cellular tumor antigen p53 (Homo sapiens) (P04637 whole entry, looked up): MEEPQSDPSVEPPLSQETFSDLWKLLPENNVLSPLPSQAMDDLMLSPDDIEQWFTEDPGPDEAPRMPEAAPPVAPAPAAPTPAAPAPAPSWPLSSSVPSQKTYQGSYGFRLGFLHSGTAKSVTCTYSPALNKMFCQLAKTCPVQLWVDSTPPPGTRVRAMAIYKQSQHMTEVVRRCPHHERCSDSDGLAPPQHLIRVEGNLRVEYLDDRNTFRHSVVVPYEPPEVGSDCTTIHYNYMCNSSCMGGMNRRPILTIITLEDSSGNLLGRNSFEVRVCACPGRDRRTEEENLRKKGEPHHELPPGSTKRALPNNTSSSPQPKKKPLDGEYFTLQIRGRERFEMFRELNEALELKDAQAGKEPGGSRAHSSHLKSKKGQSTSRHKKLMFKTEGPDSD
Summary of the method: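 Read-out: reporter mRNA by RT-PCR plus capillary electrophoresis with fluorescence detection. Human HepG2 liver cells carried transfected multi-reporter cis-element constructs, dosed 24 h. Gain or loss of signal fitted bidirectionally against DMSO control.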

[13] = BSK_3C_TissueFactor: BioMAP Diversity Plus: 3C Assay for Tissue Factor Biomarker Activity (AID 2282997); conditions: BioMAP 3C HUVEC, tissue factor biomarker readout; actives raise or lower the signal
Summary of the method: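 Tissue factor on primary human umbilical vein endothelium was read by ELISA 24 h after dosing, gain or loss relative to DMSO. Cytotoxicity ran alongside via SRB (0.1%, TCA-fixed, 560 nm).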

[14] = BSK_3C_VCAM1: BioMAP Diversity Plus: 3C Assay for Vascular cell adhesion molecule 1 (VCAM1) Biomarker Activity (AID 2282999); conditions: BioMAP 3C HUVEC, VCAM1 ELISA, cytokine-stimulated; actives raise or lower the signal
Summary of the method: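 HUVEC primary cells, 24 h compound exposure; VCAM-1 by ELISA; gain/loss of signal fitted bidirectionally vs DMSO baseline.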

[15] = BSK_4H_Eotaxin3: BioMAP Diversity Plus: 4H Assay for Eotaxin 3 Biomarker Activity (AID 2283000); conditions: primary human endothelial cells (HUVEC); actives raise or lower the signal;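 as to outcome: CCL26 protein level quantified by ELISA in parallel with SRB cytotoxicity check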
Summary of the method: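 Human umbilical vein endothelial cells (BSK_4H system) dosed with test chemical; Eotaxin-3 (CCL26) measured by ELISA 24 h after dosing. Bidirectional curve fitting relative to DMSO negative control as baseline.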

[16] = molecular target: human Peroxisome Proliferator-activated Receptor alpha (PPARa), PPARA (gene 5465) (UniProt Q07869); assay: ATG_PPARa_TRANS: Attagene TRANS-FACTORIAL HepG2 Assay for human Peroxisome Proliferator-activated Receptor alpha (PPARa) (AID 2283001; active = hit-call score of the fitted dose curve at least 0.9, where 1 is the maximum)
Chain of human Peroxisome Proliferator-activated Receptor alpha (PPARa), PPARA (gene 5465) (Q07869 whole entry, looked up, the tested form may be a part): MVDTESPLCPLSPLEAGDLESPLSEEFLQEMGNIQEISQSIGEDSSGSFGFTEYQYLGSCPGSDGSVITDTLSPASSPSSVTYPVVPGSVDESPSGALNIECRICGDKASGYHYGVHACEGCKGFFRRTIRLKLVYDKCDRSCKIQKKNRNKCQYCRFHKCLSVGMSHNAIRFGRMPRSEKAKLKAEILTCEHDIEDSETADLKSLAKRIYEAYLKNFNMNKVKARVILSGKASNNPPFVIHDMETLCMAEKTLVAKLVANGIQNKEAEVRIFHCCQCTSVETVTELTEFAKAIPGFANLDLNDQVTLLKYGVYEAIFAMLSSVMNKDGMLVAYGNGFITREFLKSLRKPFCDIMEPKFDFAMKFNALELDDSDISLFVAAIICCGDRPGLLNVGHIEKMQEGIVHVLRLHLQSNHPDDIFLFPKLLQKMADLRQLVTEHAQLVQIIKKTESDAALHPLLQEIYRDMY
Summary of the method: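 Transient HepG2 transfection, GAL4-UAS reporters, NR-Gal4 chimeras; 24 h compound exposure. Readout: reporter transcripts by RT-PCR, 6-FAM primer extension, HpaI digest, capillary electrophoresis. Positive direction vs DMSO baseline.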

[17] = molecular target: Bile acid receptor (Homo sapiens) (UniProt Q96RI1); assay: ATG_FXR_TRANS: Attagene TRANS-FACTORIAL HepG2 Assay for Farnesoid X Receptor (FXR) (AID 2282979; active = hit-call score of the fitted dose curve at least 0.9, where 1 is the maximum;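 also: hits raise reporter mRNA above DMSO so AC50 marks FXR activation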); conditions: HepG2 Attagene TRANS FXR-GAL4 reporter transcription
Chain of Bile acid receptor (Homo sapiens) (Q96RI1 whole entry, looked up, the tested form may be a part): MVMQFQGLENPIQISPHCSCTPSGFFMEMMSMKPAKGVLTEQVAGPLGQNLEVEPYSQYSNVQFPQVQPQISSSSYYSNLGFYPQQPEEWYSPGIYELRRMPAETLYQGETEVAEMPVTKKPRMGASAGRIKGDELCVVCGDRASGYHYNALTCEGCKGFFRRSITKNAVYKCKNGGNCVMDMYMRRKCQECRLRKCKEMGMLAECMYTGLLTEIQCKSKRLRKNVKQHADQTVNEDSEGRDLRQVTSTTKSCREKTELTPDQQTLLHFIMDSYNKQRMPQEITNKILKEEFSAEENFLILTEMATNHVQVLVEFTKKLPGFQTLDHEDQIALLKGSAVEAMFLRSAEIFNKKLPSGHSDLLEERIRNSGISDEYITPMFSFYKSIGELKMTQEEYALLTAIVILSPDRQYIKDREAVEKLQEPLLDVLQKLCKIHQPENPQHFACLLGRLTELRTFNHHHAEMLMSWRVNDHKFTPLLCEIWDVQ
Summary of the method: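 Reporter transcripts from transfected HepG2 cells were measured 24 h after dosing, using RT-PCR with capillary electrophoresis of 6-FAM-labelled fragments. The read-out reflects activity of exogenous FXR-Gal4 chimera on GAL4-UAS units, with induction relative to DMSO.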

[18] = molecular target: Nuclear respiratory factor 1 (Homo sapiens) (UniProt Q16656); assay: ATG_NRF1_CIS: Attagene CIS-FACTORIAL HepG2 Assay for human Nuclear Respiratory Factor 1 (NRF1) Orphan Gene (AID 2282987); conditions: HepG2 NRF1 cis-element reporter, Attagene multiplex; actives raise or lower the signal
Chain of Nuclear respiratory factor 1 (Homo sapiens) (Q16656 whole entry, looked up): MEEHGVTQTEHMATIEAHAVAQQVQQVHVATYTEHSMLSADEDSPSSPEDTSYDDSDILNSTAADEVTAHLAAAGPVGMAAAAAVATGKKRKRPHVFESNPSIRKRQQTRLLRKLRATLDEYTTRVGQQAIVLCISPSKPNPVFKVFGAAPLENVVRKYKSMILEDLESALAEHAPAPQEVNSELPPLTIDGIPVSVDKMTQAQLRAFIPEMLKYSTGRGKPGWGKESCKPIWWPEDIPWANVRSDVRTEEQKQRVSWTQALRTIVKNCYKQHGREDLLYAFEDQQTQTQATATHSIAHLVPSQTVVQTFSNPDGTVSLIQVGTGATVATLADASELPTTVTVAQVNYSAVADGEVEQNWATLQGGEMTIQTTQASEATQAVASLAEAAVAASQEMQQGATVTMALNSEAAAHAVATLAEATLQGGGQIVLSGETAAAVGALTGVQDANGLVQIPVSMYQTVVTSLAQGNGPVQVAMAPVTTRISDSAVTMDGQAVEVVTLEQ
Summary of the method: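 HepG2 cells transiently transfected with multiple cis-regulated reporter units, exposed 24 h. Reporter mRNAs measured by RT-PCR, fluorescent labelling, HpaI digestion and capillary electrophoresis; bidirectional fitting against DMSO.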

[19] = ATG_NFI_CIS: Attagene CIS-FACTORIAL HepG2 Assay for human Nuclear Factor I (NFI) (AID 2282989); conditions: HepG2 cis-regulatory reporter, NFI response element transcription; actives raise or lower the signal
Summary of the method: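 Transfected HepG2 liver cells, exposed 24 h, supplied total RNA for oligo(dT) reverse transcription and reporter-specific PCR. Labelled, HpaI-cut fragments were sized by capillary electrophoresis; DMSO set the baseline for bidirectional fitting.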

[20] = BSK_3C_uPAR: BioMAP Diversity Plus: 3C Assay for Urokinase-type plasminogen activator receptor (uPAR) Biomarker Activity (AID 2282998); conditions: BioMAP 3C HUVEC, uPAR biomarker ELISA; actives raise or lower the signal
Summary of the method: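 In this endothelial cell-based assay, human umbilical vein primary cells were treated with chemicals and harvested at 24 h. uPAR was quantified using ELISA, with gains or losses fitted relative to DMSO controls.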

## CCCCOCCOP(=O)(OCCOCCCC)OCCOCCCC
[1]
  outcome: inactive
[2]
  outcome: inactive
[3]
  outcome: inactive
[4]
  outcome: inactive
[5]
  outcome: inactive
[6]
  outcome: inactive
[7]
  outcome: inactive
[8]
  outcome: inactive
[9]
  outcome: inactive
[10]
  outcome: inactive
[11]
  outcome: inactive
[12]
  outcome: inactive
[13]
  outcome: inactive
[14]
  outcome: inactive
[15]
  outcome: inactive
[16]
  outcome: inactive

## CCOP(=O)(O)C(N)=O
[17]
  outcome: inactive
[4]
  outcome: inactive
[5]
  outcome: inactive
[7]
  outcome: inactive
[18]
  outcome: inactive
[8]
  outcome: inactive
[10]
  outcome: inactive
[11]
  outcome: inactive

## CCN(CC)c1ccccc1
[1]
  outcome: inactive
[3]
  outcome: inactive
[6]
  outcome: inactive
[7]
  outcome: inactive
[18]
  outcome: inactive
[8]
  outcome: inactive
[9]
  outcome: inactive
[10]
  outcome: inactive
[11]
  outcome: inactive
[12]
  outcome: inactive
[13]
  outcome: inactive
[14]
  outcome: inactive
[15]
  outcome: inactive
[16]
  outcome: inactive

## O=NN1CCCC1
[1]
  outcome: inactive
[3]
  outcome: inactive
[5]
  outcome: inactive
[7]
  outcome: inactive
[18]
  outcome: inactive
[8]
  outcome: inactive
[9]
  outcome: inactive
[10]
  outcome: inactive
[11]
  outcome: inactive
[12]
  outcome: inactive
[16]
  outcome: inactive

## CNC(=O)Oc1ccc(N(C)C)c(C)c1
[1]
  outcome: inactive
[2]
  outcome: inactive
[3]
  outcome: inactive
[5]
  outcome: inactive
[7]
  outcome: inactive
[19]
  outcome: inactive
[8]
  outcome: inactive
[9]
  outcome: inactive
[10]
  outcome: inactive
[11]
  outcome: inactive
[12]
  outcome: inactive

## N#Cc1c(-c2ccc(Cl)cc2)[nH]c(C(F)(F)F)c1Br
[17]
  outcome: inactive
[3]
  outcome: inactive
[6]
  outcome: inactive
[7]
  outcome: inactive
[19]
  outcome: inactive
[8]
  outcome: inactive
[9]
  outcome: inactive
[10]
  AC50: 0.0823 µM (active)
[11]
  AC50: 0.0675 µM (active)
[12]
  outcome: inactive
[13]
  AC50: 20 µM (active)
[20]
  AC50: 0.469 µM (active)
[14]
  AC50: 6.03 µM (active)
[15]
  AC50: 0.796 µM (active)
[16]
  outcome: inactive

## ClC(Cl)=C(c1ccc(Cl)cc1)c1ccccc1Cl
[17]
  outcome: inactive
[4]
  outcome: inactive
[6]
  outcome: inactive
[7]
  outcome: inactive
[8]
  outcome: inactive
[9]
  outcome: inactive
[10]
  AC50: 35.3 µM (active)
[11]
  AC50: 100 µM (active)
[12]
  outcome: inactive
[13]
  AC50: 20 µM (active)
[14]
  AC50: 10.7 µM (active)
[15]
  AC50: 6 µM (active)
[16]
  outcome: inactive

## COC(N)=O
[1]
  outcome: inactive
[3]
  outcome: inactive
[4]
  outcome: inactive
[7]
  outcome: inactive
[18]
  outcome: inactive
[8]
  outcome: inactive
[9]
  outcome: inactive
[10]
  outcome: inactive
[11]
  outcome: inactive
[12]
  outcome: inactive

## O=P(Oc1ccccc1)(Oc1ccccc1)Oc1ccccc1
[17]
  outcome: inactive
[4]
  outcome: inactive
[5]
  outcome: inactive
[6]
  AC50: 47.9 µM (active)
[7]
  outcome: inactive
[18]
  outcome: inactive
[8]
  outcome: inactive
[9]
  outcome: inactive
[10]
  AC50: 28.5 µM (active)
[11]
  AC50: 25.2 µM (active)
[12]
  outcome: inactive
[13]
  AC50: 27.3 µM (active)
[14]
  AC50: 27.6 µM (active)
[15]
  AC50: 33.8 µM (active)

## Cn1[nH]nnc1=S
[17]
  outcome: inactive
[4]
  outcome: inactive
[5]
  outcome: inactive
[6]
  outcome: inactive
[7]
  outcome: inactive
[19]
  outcome: inactive
[8]
  outcome: inactive
[9]
  outcome: inactive
[10]
  outcome: inactive
[11]
  outcome: inactive
[12]
  outcome: inactive
[16]
  outcome: inactive

Source: PubChem BioAssay (EPA / NIEHS)
